Test [1] is described as follows: compounds binding Alexa647 anti-His antibody – biochemical, small-molecule microarray, 635 nm fluorescence, artefact control for SMM control protein annotation, primary screen (AID 1128).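 Note: score merges feature fluorescence with signal-to-noise for each printed compound spot.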 To be noted: higher = more signal.
Test [2] deals with Human papillomavirus type 1a E7 protein (residues 1-88). As to the kind of experiment: HPV1a E7 small-molecule binders, primary screen, biochemical, small-molecule microarray, residues 1-88, 635 nm (AID 1129). To be noted: small-molecule microarray binding, fluorescence 635 nm; higher = more signal.
In test [3] the target is Focal adhesion kinase 1 (Homo sapiens) (UniProt Q05397). As to the kind of experiment: PTK2 protein binding on printed compound slides – biochemical, small-molecule microarray, 635/667 nm fluorescence, BSA, DTT, primary screen (AID 1130).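 Note: composite of spot emission at 667 nm and signal to noise over triplicate slides.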 To be noted: 635 nm fluorescence, higher = more signal.
The test system of test [4] is Fibrinogen (Alexa647-labelled). As to the kind of experiment: Alexa647-fibrinogen binding to printed small molecules – biochemical, small-molecule microarray, 635/667 nm fluorescence, artefact control for SMM control-protein annotation, profiling panel (AID 1131).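 Note: z-score merges 667 nm fluorescence with per-spot signal-to-noise over triplicate slides.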 Particulars: fibrinogen-A647 binding fluorescence, higher = more signal.
Test [5] has as its target Follistatin (Homo sapiens) (UniProt P19883). In words: FST protein binding to printed compounds – biochemical, small-molecule microarray, 635/667 nm fluorescence, primary screen (AID 1132). Particulars: 635 nm fluorescence, higher = more signal.
Test [6] addresses Fibroblast growth factor 2 (Homo sapiens) (UniProt P09038). As to the kind of experiment: basic fibroblast growth factor binding to printed compounds – biochemical, small-molecule microarray, 635/667 nm fluorescence, primary screen (AID 1133). To be noted: FGF2, fluorescence 635/667, higher = more signal.
The nature of test [7]: JC-1 mitochondrial potential readout, lung cancer cells – cell-based, A549, JC-1 fluorescence, basal, 24 h, 100 nL, profiling panel (AID 1138).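 Note: A549 lung adenocarcinoma cells under basal conditions with no added stimulus; test concentration not given here.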 To be noted: higher = more signal.
Another test deals with Lefty1. As to the kind of experiment: Lefty1 protein binding to printed compounds – biochemical, small-molecule microarray, 635/667 nm fluorescence, primary screen (AID 1139). Particulars: fluorescence 635/667, higher = more signal.
In test [8] the test system is wheat germ agglutinin (Triticum aestivum), Alexa647-labelled. In words: Alexa647-WGA lectin binding to printed small molecules – biochemical, small-molecule microarray, 635/667 nm fluorescence, artefact control for SMM control-protein annotation, profiling panel (AID 1140).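 Note: score merges 667 nm feature emission with signal to noise over triplicate slides.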 Particulars: WGA-A647 binding, 635 nm fluorescence, higher = more signal.
The target in test [9] is Luciferin 4-monooxygenase (Photinus pyralis) (UniProt P08659). As to the kind of experiment: inhibition of purified Photinus pyralis luciferase – biochemical, luminescence, purified enzyme, 2006 set, primary screen (AID 1141).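 Note: cell-free assay with purified firefly luciferase at 100 ng per well in PBS; test concentration not given here.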 Particulars: purified firefly luciferase, SteadyGlo luminescence, 30 min; higher = more signal, called active from +8 up or from −8 down.
In test [10] the test system is Wnt5a (protein binding on small-molecule microarray). In words: small molecules binding Wnt5a protein – biophysical, small-molecule microarray, 635/667 nm fluorescence, primary screen (AID 1142).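 Note: fluorescence read at 667 nm with signal to noise per printed feature.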 To be noted: 635 nm fluorescence, higher = more signal.
Test [11] is described as follows: ATP-based viability of Huh7 replicon cells – cell-based, CellTiter-Glo luminescence, basal, 48 h, cytotoxicity control for HCV replication inhibitor project, primary screen (AID 1143).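 Note: Huh7 hepatoma cells carrying a hepatitis C replication reporter with no stimulus; test concentration not given here.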 Particulars: higher = more signal, called active from +8 up or from −8 down. (In antiviral work, replicon cells carry a viral genome segment that copies itself.)
A short description of test [12]: Pseudomonas biofilm growth suppression – PAO1 strain, BacTiter-Glo luminescence, LB-PBS, primary screen (AID 1144). To be noted: P. aeruginosa PAO1 biofilm, 12 h, higher = more signal.
A short description of test [13]: basal CRE-LacZ reporter activity in PC12 – cell-based, unstimulated, primary screen (AID 1145). Particulars: no forskolin, luminescence, 4.5 h, higher = more signal, called active from +8 up or from −8 down.
Test [14] is described as follows: forskolin-driven CRE-LacZ activity in PC12 – cell-based, CRE-LacZ reporter, forskolin-stimulated, primary screen (AID 1146).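 Note: PC12 cells with 6xCRE LacZ reporter stimulated by forskolin 10 µM; beta-galactosidase reporter signal reflecting CREB driven transcription.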 To be noted: luminescence, 4.5 h, higher = more signal, called active from +8 up or from −8 down.
The target of test [15] is Streptavidin (Streptomyces avidinii) (UniProt P22629). In words: compounds binding control protein streptavidin – biophysical, small-molecule microarray, 635/667 nm fluorescence, artefact control for SMM compound annotation, primary screen (AID 1147).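 Note: signal reflects streptavidin binding to arrayed compounds as a control protein.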 Particulars: higher = more signal.
The nature of test [16]: probe aInhba binding on compound microarray – biochemical, small-molecule microarray, 635/667 nm fluorescence, primary screen (AID 1148).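 Note: score merges 667nm spot fluorescence with signal-to-noise for antibody binding to printed compounds.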 To be noted: higher = more signal.
The target of test [17] is Torsin-1A (Homo sapiens) (UniProt O14656). In words: TOR1A wild-type binding on microarray – cell lysate, small-molecule microarray, lysate, 635/667 nm, primary screen (AID 1149). To be noted: COS7 hTOR1A-WT lysate, 635 nm fluorescence, higher = more signal.
The target is the same in test [18]. As to the kind of experiment: torsin A mutant lysate binding on microarrays – cell lysate, small-molecule microarray, COS7 lysate, 635/667 nm fluorescence, primary screen (AID 1150).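 Note: score pools 667 nm emission and signal to noise measuring lysate protein binding.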 Particulars: COS7 hTOR1A mutant lysate, 635 nm fluorescence, higher = more signal.
The subject of test [19] is Sonic hedgehog protein (Shh). As to the kind of experiment: Sonic hedgehog microarray binding compounds – biochemical, small-molecule microarray, 635/667 nm fluorescence, primary screen (AID 1151).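 Note: Shh protein binding to compounds spotted on small-molecule microarray slides; score combines spot fluorescence intensity with signal-to-noise across triplicate slides.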 To be noted: 635 nm fluorescence, higher = more signal.

The values that follow come from PubChem BioAssay.

Active and inactive are the calls of the source. Unless noted, the rule behind the calls is not given here.

Chain of Luciferin 4-monooxygenase (Photinus pyralis) (P08659 whole entry, looked up): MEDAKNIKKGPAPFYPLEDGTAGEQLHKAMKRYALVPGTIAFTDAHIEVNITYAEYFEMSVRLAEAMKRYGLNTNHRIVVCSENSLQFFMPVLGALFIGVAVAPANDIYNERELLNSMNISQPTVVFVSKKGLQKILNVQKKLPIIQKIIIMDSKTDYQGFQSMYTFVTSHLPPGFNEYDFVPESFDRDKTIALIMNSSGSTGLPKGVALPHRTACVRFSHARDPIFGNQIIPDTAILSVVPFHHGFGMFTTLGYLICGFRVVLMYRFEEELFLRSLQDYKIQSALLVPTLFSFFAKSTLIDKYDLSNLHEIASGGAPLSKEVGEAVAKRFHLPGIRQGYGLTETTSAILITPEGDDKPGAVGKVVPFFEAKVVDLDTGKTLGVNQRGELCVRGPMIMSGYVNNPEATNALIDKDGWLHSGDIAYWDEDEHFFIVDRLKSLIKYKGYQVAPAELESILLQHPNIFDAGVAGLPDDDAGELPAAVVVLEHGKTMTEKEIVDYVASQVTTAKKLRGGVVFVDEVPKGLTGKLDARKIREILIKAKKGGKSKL
Chain of Torsin-1A (Homo sapiens) (O14656 whole entry, looked up): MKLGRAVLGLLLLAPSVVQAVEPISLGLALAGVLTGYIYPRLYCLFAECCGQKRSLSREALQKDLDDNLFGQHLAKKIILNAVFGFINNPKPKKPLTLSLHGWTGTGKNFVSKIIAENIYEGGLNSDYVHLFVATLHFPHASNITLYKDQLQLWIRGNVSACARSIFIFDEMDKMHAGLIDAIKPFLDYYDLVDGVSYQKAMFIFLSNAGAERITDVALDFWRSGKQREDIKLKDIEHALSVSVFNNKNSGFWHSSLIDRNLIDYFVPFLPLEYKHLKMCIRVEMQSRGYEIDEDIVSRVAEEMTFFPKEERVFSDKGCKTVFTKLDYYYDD
Chain of Focal adhesion kinase 1 (Homo sapiens) (Q05397 whole entry, looked up): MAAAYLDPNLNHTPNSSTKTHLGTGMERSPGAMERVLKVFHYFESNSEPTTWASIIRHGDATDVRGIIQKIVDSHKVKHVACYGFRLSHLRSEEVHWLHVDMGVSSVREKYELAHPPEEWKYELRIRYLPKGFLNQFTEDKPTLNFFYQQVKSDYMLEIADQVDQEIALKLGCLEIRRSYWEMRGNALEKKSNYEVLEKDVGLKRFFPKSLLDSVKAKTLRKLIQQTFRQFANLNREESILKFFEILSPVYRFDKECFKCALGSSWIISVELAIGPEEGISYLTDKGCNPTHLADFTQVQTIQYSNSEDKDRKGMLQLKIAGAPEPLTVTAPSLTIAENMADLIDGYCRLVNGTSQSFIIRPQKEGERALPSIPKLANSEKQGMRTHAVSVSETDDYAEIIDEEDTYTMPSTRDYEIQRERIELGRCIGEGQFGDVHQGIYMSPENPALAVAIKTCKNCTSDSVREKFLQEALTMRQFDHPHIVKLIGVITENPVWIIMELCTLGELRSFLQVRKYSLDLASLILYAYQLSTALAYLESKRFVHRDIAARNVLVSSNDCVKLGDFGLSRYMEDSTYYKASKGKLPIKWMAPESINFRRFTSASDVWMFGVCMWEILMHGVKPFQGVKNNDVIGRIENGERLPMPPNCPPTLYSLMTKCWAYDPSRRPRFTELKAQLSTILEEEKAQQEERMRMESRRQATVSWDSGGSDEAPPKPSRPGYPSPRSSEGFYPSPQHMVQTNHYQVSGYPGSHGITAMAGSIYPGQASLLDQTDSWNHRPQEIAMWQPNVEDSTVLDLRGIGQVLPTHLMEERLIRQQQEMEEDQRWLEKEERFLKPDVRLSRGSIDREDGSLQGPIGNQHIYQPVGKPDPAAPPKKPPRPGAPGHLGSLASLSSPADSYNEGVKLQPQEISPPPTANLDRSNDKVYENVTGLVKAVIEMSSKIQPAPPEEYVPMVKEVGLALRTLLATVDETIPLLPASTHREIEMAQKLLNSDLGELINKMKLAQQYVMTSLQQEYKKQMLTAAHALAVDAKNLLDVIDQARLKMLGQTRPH
Chain of Fibroblast growth factor 2 (Homo sapiens) (P09038 whole entry, looked up): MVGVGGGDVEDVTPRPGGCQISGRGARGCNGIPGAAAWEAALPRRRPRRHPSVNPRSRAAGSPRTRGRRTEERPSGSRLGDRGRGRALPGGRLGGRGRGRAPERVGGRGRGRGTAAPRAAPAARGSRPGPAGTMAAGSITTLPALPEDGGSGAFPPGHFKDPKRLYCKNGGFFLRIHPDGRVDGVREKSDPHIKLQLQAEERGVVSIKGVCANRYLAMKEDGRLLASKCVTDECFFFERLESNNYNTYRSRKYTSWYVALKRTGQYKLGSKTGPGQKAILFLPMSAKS
Chain of Follistatin (Homo sapiens) (P19883 whole entry, looked up): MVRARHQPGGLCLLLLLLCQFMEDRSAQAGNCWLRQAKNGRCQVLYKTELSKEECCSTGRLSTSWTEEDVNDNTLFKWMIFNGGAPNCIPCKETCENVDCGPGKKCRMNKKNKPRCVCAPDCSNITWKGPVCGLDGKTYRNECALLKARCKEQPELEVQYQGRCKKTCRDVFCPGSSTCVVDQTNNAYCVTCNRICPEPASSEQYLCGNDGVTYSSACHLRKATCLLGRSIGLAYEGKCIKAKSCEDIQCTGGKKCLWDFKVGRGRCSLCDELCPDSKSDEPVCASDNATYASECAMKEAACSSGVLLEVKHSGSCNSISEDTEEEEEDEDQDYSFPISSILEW
Chain of Streptavidin (Streptomyces avidinii) (P22629 whole entry, looked up): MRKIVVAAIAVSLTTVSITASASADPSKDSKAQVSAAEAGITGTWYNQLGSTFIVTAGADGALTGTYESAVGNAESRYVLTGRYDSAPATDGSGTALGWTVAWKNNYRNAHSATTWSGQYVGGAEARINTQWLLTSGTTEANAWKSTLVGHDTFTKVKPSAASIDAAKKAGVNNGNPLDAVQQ

Turning to `C=C(C(=O)CC[C@@H](OC(C)=O)c1cccc(OCCO)c1)C(C)C`, the composite z-score is 0.83 in [1]; 0.54 in [2]; 0.217 in test [3]; -0.281 in test [4]; 0.549 in test [5]; -0.531 in test [6]. In addition, the composite z-score with Lefty1 was 0.889; in [8], 0.449; in test [10], -0.162; in test [15], -0.377; in [16] it was 0.0053; with Torsin-1A (Homo sapiens) [17], 1.93. The composite z-score in the test with Torsin-1A (Homo sapiens) [18] turned out to be 0.456; in [19], 2. Further, the z-score in test [7] was -0.106; in test [9], -1.08 (inactive); in [11] it was -0.344 (inactive); in test [12], 0.0482 (inactive); in test [13], 2.29 (inactive); in test [14], 1.23 (inactive).
As for `O=C1C2C=CC(C(O)c3ccc([N+](=O)[O-])cc3)N(Nc3ccccc3)C2C(=O)N1c1ccccc1` (stereo not given), the composite z-score is 0.175 in test [1]; 0.976 in test [2]; 1.38 in test [3]; 1.02 in test [4]; 0.544 in test [5]; -0.239 in test [6]. The composite z-score with Lefty1 is 0.27; in [8], 0.611; in [10], 0.0051; in [15], -0.146; in test [16] it was -0.101; in the test with Torsin-1A (Homo sapiens) [17], -0.132. For the same molecule, the composite z-score with Torsin-1A (Homo sapiens) [18] was 0.221; in test [19] it was -0.653. The z-score in test [7] is -0.467; in test [9] it was -0.284 (inactive); in test [11], 0.0203 (inactive); in [12], -0.0023 (inactive); in test [13] it was -0.333 (inactive); in test [14], 0.495 (inactive).
As to `CN1C(=O)[C@]2(CCC(=O)OC(C)(C)C)N=C(c3ccc(OCCCO)cc3)O[C@@H]2c2ccccc21`, the composite z-score turned out to be 1.2 in [1]; 1.23 in test [2]; 0.488 in [3]; 0.95 in test [4]; 1.44 in [5]; 1.55 in test [6]. The composite z-score was 0.853 with Lefty1; 0.182 in test [8]; 0.935 in [10]; -0.201 in [15]; 0.134 in test [16]; 0.112 with Torsin-1A (Homo sapiens) [17]. The composite z-score in the test with Torsin-1A (Homo sapiens) [18] was 0.401; in [19], 2.11. The z-score was 1.85 in [7]; -2.79 (inactive) in [9]; -4.74 (inactive) in [11]; -0.598 (inactive) in test [12]; 1.41 (inactive) in test [13]; -0.572 (inactive) in test [14].
For the molecule `COC(=O)C1=CC(CCCO)=CC(c2ccc(CN3CCCC3)cc2)N(Cc2sc3ccccc3c2Cl)C=C1C(=O)OC` (stereo not given), the composite z-score worked out at 3.17 in [1]; 1.23 in test [2]; 0.579 in test [3]; 1.05 in test [4]; 0.59 in [5]; 0.709 in test [6]. Further, the composite z-score with Lefty1 came out at 0.377; in test [8], 1.34; in [10], 1.25; in test [15], 1.85; in test [16], 0.662; with Torsin-1A (Homo sapiens) [17], 0.591. For the same molecule, the figures for the composite z-score (in the test with Torsin-1A (Homo sapiens) [18]; in test [19]) were 1.88 and 0.836, respectively. In addition, the z-score in test [7] was 4.12; in test [9], -2.8 (inactive); in [11], -3.24 (inactive); in test [12], -0.782 (inactive); in test [13], 0.209 (inactive); in test [14], -1.74 (inactive).
`CCOC(=O)C1=CC[C@@H](c2ccccc2)N(S(=O)(=O)c2ccc(C)cc2)[C@H]1C#N`: the composite z-score is 0.806 in [1]; 1.2 in test [2]; 0.721 in test [3]; 0.986 in [4]; -0.33 in [5]; -0.162 in [6]. Further, the composite z-score in the test on Lefty1 is -0.565; in [8] it was 0.517; in test [10], 0.114; in [15], 0.93; in [16], 0.134; in the test with Torsin-1A (Homo sapiens) [17] it was 0.0439. The values for the composite z-score (in the test with Torsin-1A (Homo sapiens) [18]; in test [19]) were 0.189 and -0.707, respectively. Also, the z-score in [7] is -0.604; in test [9], -0.227 (inactive); in test [11], -1.82 (inactive); in test [12], 0.184 (inactive); in test [13], -0.48 (inactive); in test [14], 3.56 (inactive).
